Measured values: ChEMBL document CHEMBL1961873, “Compounds: GSK PKIS; Assays: Nanosyn kinase panel” (2012)

Legend:
[1] = test system: Epidermal growth factor receptor (Homo sapiens), P00533 [T790M]; conditions: at 1 µM
[2] = test system: Epidermal growth factor receptor (Homo sapiens), P00533 [L858R,T790M]; conditions: at 0.1 µM
[3] = test system: Epidermal growth factor receptor (Homo sapiens), P00533 [L858R,T790M]; conditions: at 1 µM
[4] = biological target: Ephrin type-A receptor 2 (Homo sapiens) (UniProt P29317); conditions: at 0.1 µM
[5] = biological target: Ephrin type-A receptor 2 (Homo sapiens) (UniProt P29317); conditions: at 1 µM
[6] = biological target: T1, Ephrin type-A receptor 3 (Homo sapiens) (UniProt P29320); conditions: at 0.1 µM
T1 sequence (whole entry): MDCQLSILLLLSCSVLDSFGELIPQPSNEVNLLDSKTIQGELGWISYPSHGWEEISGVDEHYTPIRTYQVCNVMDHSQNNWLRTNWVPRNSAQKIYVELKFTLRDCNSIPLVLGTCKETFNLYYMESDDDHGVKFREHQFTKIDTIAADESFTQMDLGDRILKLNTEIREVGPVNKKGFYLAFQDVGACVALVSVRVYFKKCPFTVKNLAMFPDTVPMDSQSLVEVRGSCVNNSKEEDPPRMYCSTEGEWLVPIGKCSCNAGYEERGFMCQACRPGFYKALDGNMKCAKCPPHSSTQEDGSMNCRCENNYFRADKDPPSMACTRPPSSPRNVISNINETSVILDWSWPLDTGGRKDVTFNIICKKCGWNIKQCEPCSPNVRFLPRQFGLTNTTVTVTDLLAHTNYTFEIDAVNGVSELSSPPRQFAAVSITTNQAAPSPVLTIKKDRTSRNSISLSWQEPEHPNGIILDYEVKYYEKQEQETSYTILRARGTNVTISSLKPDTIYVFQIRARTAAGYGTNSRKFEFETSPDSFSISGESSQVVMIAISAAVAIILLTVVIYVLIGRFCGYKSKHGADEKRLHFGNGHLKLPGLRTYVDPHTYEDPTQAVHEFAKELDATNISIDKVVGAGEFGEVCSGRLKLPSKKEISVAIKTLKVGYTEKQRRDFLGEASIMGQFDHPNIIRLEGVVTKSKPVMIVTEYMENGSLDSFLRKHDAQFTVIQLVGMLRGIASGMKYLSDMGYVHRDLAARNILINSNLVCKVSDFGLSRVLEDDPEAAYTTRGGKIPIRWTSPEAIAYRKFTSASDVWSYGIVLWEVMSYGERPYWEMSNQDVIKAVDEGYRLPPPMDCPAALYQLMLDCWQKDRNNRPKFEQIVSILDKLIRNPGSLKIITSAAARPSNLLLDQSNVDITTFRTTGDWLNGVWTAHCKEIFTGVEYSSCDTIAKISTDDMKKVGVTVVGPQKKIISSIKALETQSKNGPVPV

[7] = biological target: T1, Ephrin type-A receptor 3 (Homo sapiens); conditions: at 1 µM
[8] = biological target: Ephrin type-A receptor 4 (Homo sapiens) (UniProt P54764); conditions: at 0.1 µM
[9] = biological target: Ephrin type-A receptor 4 (Homo sapiens) (UniProt P54764); conditions: at 1 µM
[10] = biological target: T2, Ephrin type-B receptor 2 (Homo sapiens) (UniProt P29323); conditions: at 0.1 µM
T2 sequence (whole entry): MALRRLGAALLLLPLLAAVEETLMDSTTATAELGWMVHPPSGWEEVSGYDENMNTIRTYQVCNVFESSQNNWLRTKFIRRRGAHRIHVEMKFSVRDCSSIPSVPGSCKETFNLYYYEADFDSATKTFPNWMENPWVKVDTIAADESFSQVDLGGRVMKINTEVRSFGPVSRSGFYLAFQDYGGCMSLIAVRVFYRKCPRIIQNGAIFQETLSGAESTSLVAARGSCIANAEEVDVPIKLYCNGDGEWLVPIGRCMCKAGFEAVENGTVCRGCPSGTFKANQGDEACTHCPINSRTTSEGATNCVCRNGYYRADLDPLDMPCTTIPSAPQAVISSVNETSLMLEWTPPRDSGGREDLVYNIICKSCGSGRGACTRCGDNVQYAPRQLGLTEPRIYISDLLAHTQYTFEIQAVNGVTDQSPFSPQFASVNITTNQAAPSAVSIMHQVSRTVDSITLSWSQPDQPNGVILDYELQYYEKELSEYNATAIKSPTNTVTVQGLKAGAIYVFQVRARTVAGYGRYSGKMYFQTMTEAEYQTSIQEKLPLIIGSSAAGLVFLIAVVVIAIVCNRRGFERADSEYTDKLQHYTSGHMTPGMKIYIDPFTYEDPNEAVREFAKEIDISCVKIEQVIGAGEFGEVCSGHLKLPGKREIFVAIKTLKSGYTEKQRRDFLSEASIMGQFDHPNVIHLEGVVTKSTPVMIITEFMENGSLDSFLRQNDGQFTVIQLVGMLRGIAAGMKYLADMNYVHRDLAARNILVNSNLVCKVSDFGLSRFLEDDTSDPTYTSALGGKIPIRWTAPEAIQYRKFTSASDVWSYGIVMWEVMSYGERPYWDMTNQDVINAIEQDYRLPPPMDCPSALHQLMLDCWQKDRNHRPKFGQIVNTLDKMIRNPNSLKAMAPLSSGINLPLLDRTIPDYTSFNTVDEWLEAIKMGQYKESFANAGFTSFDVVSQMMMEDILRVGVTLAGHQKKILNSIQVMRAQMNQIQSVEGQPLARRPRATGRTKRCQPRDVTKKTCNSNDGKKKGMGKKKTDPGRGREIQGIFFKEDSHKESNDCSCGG

[11] = biological target: T2, Ephrin type-B receptor 2 (Homo sapiens); conditions: at 1 µM
[12] = biological target: T3, Ephrin type-B receptor 3 (Homo sapiens) (UniProt P54753); conditions: at 0.1 µM
T3 sequence (whole entry): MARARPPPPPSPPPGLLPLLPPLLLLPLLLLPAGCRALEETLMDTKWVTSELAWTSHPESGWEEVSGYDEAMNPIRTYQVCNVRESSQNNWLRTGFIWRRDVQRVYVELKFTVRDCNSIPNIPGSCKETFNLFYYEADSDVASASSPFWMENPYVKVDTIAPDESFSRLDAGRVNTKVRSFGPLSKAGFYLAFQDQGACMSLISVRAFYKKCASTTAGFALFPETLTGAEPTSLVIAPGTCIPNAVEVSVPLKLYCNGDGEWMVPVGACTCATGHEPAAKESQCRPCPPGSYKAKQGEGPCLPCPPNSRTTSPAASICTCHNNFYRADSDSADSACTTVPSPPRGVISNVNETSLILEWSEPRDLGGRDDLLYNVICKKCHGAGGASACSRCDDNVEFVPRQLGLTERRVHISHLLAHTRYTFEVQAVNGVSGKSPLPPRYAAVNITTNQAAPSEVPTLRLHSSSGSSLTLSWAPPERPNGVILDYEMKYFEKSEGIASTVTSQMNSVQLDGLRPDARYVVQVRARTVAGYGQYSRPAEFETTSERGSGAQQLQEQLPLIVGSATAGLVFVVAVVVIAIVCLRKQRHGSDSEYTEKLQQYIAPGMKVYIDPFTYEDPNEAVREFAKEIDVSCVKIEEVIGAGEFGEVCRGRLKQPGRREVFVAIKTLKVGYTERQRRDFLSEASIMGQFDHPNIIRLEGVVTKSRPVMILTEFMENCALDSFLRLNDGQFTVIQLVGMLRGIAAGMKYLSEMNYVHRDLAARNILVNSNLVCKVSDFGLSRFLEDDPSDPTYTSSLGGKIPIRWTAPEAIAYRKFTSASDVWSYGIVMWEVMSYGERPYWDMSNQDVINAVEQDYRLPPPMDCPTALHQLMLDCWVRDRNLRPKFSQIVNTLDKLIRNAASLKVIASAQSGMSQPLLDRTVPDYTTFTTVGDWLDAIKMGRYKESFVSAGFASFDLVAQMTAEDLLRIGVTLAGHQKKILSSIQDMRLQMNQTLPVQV

[13] = biological target: T3, Ephrin type-B receptor 3 (Homo sapiens); conditions: at 1 µM
[14] = biological target: T4, Ephrin type-B receptor 4 (Homo sapiens) (UniProt P54760); conditions: at 0.1 µM
T4 sequence (whole entry): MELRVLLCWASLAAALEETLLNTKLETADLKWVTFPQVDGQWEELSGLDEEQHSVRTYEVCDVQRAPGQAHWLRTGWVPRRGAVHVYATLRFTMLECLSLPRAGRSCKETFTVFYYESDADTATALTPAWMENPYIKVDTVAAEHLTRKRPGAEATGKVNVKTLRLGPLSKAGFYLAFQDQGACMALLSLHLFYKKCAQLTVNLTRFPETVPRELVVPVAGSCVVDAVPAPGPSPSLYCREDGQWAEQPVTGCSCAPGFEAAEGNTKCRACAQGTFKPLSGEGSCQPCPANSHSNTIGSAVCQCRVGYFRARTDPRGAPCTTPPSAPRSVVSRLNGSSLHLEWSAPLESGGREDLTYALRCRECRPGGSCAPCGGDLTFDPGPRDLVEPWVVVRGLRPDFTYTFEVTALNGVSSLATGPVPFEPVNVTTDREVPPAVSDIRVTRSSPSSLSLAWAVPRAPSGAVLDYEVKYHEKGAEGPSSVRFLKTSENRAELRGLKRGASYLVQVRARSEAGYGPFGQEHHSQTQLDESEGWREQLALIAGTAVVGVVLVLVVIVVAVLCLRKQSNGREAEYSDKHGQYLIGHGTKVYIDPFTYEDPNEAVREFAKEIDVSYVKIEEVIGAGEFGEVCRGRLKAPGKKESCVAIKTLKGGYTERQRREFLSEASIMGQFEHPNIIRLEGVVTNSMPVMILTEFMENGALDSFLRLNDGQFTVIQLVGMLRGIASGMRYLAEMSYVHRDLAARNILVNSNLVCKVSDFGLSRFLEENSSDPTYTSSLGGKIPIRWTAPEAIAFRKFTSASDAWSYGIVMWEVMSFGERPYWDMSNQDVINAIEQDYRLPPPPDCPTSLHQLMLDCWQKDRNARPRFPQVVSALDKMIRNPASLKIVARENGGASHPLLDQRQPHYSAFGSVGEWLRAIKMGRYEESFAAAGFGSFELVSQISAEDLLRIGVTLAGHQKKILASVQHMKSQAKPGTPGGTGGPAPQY

[15] = biological target: T4, Ephrin type-B receptor 4 (Homo sapiens); conditions: at 1 µM
[16] = biological target: Receptor tyrosine-protein kinase erbB-2 (Homo sapiens) (UniProt P04626); conditions: at 0.1 µM
[17] = biological target: Receptor tyrosine-protein kinase erbB-2 (Homo sapiens) (UniProt P04626); conditions: at 1 µM
[18] = biological target: Receptor tyrosine-protein kinase erbB-4 (Homo sapiens) (UniProt Q15303); conditions: at 0.1 µM
[19] = biological target: Receptor tyrosine-protein kinase erbB-4 (Homo sapiens) (UniProt Q15303); conditions: at 1 µM
[20] = biological target: Tyrosine-protein kinase Fer (Homo sapiens) (UniProt P16591); conditions: at 0.1 µM;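 further: reported figures are averaged percent inhibition of FER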

Sequence of Epidermal growth factor receptor (Homo sapiens), P00533 [L858R,T790M] (P00533 whole entry T790M/L858R, looked up): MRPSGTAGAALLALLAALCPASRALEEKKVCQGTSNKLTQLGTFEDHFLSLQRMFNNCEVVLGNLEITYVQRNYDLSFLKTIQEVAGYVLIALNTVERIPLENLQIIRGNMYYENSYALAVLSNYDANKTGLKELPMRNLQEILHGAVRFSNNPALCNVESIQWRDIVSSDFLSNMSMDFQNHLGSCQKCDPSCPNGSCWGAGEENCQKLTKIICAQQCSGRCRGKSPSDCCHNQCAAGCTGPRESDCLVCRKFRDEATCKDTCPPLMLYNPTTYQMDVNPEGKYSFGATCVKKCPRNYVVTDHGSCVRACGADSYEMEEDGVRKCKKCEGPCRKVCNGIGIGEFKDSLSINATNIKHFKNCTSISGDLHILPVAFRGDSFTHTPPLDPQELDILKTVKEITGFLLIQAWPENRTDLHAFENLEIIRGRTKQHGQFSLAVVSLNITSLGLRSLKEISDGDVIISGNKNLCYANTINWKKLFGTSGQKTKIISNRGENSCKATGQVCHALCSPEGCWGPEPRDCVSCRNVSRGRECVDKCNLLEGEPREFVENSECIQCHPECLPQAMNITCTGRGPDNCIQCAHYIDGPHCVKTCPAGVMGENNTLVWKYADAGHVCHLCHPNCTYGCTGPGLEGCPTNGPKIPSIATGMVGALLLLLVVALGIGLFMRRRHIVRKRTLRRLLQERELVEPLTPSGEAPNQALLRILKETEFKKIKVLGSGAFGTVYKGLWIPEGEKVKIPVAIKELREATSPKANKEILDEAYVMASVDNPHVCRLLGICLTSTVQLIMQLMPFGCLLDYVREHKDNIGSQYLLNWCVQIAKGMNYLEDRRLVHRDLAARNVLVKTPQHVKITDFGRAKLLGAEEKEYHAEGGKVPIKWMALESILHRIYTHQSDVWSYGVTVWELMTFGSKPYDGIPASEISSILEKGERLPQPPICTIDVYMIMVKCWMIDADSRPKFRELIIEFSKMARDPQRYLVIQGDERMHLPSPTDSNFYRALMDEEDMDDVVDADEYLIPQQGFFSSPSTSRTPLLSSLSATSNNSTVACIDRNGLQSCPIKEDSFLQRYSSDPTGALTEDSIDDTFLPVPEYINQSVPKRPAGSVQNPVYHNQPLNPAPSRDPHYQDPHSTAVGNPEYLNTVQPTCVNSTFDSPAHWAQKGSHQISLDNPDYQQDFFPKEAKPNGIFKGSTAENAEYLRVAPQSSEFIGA
Sequence of Receptor tyrosine-protein kinase erbB-2 (Homo sapiens) (P04626 whole entry): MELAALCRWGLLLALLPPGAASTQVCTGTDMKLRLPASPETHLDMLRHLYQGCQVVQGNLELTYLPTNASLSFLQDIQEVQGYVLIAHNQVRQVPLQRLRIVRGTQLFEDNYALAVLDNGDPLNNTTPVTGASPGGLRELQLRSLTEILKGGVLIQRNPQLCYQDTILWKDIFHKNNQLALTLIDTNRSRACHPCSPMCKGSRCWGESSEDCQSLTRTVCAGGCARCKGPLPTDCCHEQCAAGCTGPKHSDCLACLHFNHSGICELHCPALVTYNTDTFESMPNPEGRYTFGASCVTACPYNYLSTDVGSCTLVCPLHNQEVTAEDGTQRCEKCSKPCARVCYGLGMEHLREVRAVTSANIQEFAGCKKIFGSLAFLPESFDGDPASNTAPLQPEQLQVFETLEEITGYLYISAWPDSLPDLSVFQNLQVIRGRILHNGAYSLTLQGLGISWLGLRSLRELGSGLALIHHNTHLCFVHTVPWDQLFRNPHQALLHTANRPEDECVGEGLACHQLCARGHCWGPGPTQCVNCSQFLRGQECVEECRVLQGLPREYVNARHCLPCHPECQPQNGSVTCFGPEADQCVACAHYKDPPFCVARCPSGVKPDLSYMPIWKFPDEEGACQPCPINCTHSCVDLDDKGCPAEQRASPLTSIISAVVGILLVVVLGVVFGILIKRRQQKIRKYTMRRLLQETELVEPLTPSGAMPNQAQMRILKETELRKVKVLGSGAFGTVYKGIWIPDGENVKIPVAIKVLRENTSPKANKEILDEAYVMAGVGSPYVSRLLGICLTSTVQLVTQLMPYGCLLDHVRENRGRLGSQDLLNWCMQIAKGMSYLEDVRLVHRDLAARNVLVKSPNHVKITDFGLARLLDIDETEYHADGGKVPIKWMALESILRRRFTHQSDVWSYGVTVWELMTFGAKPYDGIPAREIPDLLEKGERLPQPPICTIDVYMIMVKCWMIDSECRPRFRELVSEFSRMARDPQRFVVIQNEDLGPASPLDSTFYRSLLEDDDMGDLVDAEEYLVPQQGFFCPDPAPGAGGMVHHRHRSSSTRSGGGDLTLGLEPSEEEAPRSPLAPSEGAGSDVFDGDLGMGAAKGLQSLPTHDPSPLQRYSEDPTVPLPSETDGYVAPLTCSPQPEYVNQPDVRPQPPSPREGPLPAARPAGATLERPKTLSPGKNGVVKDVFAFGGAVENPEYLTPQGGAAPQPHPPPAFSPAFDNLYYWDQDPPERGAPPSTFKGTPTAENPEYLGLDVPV
Sequence of Ephrin type-A receptor 2 (Homo sapiens) (P29317 whole entry): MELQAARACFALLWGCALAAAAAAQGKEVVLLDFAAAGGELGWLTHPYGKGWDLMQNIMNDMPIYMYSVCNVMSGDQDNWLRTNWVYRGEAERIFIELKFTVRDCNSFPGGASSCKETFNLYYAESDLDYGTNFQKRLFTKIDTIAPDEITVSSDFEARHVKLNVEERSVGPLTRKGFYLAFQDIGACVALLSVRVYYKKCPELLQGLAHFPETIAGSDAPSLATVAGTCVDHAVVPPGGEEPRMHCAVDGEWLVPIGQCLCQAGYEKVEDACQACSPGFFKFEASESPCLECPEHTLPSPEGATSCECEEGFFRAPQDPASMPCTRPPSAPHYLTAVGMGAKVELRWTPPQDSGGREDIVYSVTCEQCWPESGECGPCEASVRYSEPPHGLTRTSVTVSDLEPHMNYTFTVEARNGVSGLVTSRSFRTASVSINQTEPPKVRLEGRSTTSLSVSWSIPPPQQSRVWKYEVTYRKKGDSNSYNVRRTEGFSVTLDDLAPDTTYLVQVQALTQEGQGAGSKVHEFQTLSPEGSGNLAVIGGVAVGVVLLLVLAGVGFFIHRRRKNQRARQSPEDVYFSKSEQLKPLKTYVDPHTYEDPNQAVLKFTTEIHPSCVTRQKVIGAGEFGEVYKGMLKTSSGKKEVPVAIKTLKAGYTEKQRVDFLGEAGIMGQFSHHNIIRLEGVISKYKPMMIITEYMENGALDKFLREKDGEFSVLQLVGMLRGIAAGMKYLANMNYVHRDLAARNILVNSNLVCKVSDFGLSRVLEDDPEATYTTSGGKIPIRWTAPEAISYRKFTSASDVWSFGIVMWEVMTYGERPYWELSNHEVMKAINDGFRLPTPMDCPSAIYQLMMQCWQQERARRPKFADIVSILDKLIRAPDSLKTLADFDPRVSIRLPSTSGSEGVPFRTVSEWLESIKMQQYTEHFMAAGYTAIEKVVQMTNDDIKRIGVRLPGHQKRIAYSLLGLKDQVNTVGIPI
Sequence of Receptor tyrosine-protein kinase erbB-4 (Homo sapiens) (Q15303 whole entry): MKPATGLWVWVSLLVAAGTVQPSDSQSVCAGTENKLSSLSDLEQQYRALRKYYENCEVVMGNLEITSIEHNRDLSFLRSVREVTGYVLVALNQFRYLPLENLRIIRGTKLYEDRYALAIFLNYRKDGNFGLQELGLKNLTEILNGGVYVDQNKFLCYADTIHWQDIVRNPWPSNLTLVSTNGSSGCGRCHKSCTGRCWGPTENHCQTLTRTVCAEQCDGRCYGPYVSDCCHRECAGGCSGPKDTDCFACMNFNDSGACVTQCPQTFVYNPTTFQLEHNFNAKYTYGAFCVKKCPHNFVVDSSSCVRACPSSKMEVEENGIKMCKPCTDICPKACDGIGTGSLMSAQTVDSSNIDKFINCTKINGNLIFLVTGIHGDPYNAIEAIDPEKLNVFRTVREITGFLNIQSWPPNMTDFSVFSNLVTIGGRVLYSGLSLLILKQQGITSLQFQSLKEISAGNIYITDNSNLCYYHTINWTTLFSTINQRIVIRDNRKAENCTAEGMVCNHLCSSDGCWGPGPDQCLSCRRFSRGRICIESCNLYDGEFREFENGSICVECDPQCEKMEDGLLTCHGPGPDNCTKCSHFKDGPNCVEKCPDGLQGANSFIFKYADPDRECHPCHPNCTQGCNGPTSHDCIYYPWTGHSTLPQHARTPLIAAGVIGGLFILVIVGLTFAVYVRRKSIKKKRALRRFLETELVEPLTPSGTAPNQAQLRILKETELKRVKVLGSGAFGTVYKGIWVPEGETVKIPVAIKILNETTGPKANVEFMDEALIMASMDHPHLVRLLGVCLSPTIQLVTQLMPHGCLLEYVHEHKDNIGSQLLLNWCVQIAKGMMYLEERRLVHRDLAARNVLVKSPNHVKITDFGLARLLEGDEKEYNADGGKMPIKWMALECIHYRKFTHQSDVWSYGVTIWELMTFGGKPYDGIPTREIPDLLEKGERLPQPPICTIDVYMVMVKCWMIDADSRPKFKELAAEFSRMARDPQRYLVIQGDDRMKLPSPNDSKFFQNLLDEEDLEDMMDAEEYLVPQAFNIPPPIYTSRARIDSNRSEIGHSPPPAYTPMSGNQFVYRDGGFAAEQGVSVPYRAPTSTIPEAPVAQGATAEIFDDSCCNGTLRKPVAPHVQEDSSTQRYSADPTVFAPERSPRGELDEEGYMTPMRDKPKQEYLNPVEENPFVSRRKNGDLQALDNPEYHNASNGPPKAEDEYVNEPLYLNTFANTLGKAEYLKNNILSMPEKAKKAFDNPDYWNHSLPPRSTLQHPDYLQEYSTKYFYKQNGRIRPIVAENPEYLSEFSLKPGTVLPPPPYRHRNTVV

Structure (SMILES)	inhibition [1]	inhibition [2]	inhibition [3]	inhibition [4]	inhibition [5]	inhibition [6]	inhibition [7]	inhibition [8]	inhibition [9]	inhibition [10]	inhibition [11]	inhibition [12]	inhibition [13]	inhibition [14]	inhibition [15]	inhibition [16]	inhibition [17]	inhibition [18]	inhibition [19]	inhibition [20]
Cc1ccc(O)cc1Nc1ccnc2ccc(S(C)(=O)=O)cc12	7.86%	4.88%	5.18%	91.3%	95.7%	92.2%	81.5%	89.3%	93.5%	83.6%	86.3%	96.9%	97.3%	91.6%	95.6%	4.44%	5.88%	20.2%	52.2%	4.91%
OCc1ccc(-c2nc(-c3ccccn3)c(-c3ccc4c(c3)OCO4)[nH]2)cc1	0.84%	3.54%	0.26%	2.78%	2.31%	6.06%	6.97%	9.84%	7.48%	12.2%	11.4%	5.72%	3.87%	4.58%	4.09%	0.45%	-3.06%	11.6%	12.7%	2.2%
O=S(=O)(CCOCc1ccc(-c2ccc3ncnc(Nc4ccc(OCc5cccc(F)c5)c(Cl)c4)c3c2)o1)c1ccccc1	2.25%	-3.02%	1.89%	-3.01%	-2.3%	-1.7%	0.9%	2.2%	5.8%	8%	6.76%	-0.47%	3.29%	1.15%	1.36%	11.6%	69.8%	27.5%	82.6%	-3.62%
CN(c1ccc(NC(=O)Nc2ccc(OC(F)(F)F)cc2)cc1)c1ccnc(Nc2cccc(S(N)(=O)=O)c2)n1	1.56%	2.59%	2.24%	3.48%	35.4%	5.58%	18.3%	9.59%	59.8%	10.9%	54.8%	3.87%	8.25%	1.79%	30.7%	2.39%	4.23%	7.13%	14.5%	12.6%
